Laboratory results: PubChem BioAssay (NCATS)
Records with an inconclusive call do not appear. Values without a mark were called inactive. Active and inactive are the calls of the source. Calls come from the whole dose curve; as a rule, active = well fitted curve in the direction sought with a large enough effect; inconclusive = small, poorly fitted or top-dose-only effect, or another doubt; inactive = no such curve, though single readings can be large; an effect the other way counts as inactive or inconclusive.

Molecular target: Dual specificity protein kinase CLK4 (Homo sapiens) (UniProt Q9HAZ1)
Assay: qHTS Assay for Inhibitors of CDC-like Kinase 4 (ADP-FP Assay) (AID 1795); note: nearly all actives have a fitted effect of over 60% in size; note: potency is the fitted concentration of half-maximal effect;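 for activity change, negative = inhibition: recombinant human CLK4 phosphorylating RS repeat peptide at 1 µM ATP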
Settings: Transcreener ADP fluorescence polarization; series mostly up to 50 µM; activity change, negative = inhibition: at the top concentration
How it was run: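 Kinase activity was followed as ADP output, converted from fluorescence polarization with a calibration curve. Reactions ran one hour at low ATP (1 uM) with RS peptide substrate.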
% is set by controls: 0 for no effect and ±100 for the full control effect.

Sequence of Dual specificity protein kinase CLK4 (Homo sapiens) (Q9HAZ1 whole entry, looked up): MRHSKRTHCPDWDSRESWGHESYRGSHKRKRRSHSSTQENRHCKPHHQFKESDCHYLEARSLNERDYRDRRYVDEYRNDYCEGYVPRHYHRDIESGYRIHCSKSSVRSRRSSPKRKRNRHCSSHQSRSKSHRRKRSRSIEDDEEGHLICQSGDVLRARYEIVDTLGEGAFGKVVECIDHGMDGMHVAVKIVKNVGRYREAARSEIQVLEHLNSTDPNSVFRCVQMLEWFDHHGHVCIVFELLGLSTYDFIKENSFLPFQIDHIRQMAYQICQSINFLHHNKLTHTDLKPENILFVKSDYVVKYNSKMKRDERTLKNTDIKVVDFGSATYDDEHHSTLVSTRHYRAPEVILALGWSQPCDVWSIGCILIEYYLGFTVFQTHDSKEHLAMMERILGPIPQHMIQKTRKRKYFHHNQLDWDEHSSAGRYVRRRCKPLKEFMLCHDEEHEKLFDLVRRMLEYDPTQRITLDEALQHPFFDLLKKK

Point of comparison: `N#CCCn1c(=O)c(-c2ccc(F)cc2)nc2cnc(N3CCNCC3)nc21`, “activity change, negative = inhibition” value 4.9%. Against it:
- CCNc1ncc2nc(CCc3ccccc3)c(=O)n(Cc3ccc(F)cc3)c2n1 — higher, 10.5%
- COc1cccc(Cn2c(=O)c(CCc3ccccc3)nc3cnc(N4CCOCC4)nc32)c1 — higher, 8.5%
- COc1ccccc1CNc1ccnc(-c2ccccc2OC)n1 — higher, 8.42%

With `CS(=O)(=O)Nc1cccc(-c2ccc3ncnc(N4CCOCC4)c3c2)c1` the Potency was 7.08 µM (active).
In the case of `COc1ccccc1CNc1ncnc2ccc(-c3ccc4c(c3)OCO4)cc12`, the Potency is reported as 0.0251 µM (active).

Molecular target: Ubiquitin carboxyl-terminal hydrolase 1 (Homo sapiens) (UniProt O94782)
Assay: Inhibitors of USP1/UAF1: Pilot qHTS (AID 504865);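 note: rhodamine fluorescence freed from ubiquitin-rhodamine substrate followed over time; top concentration of the series differs between compounds; nearly all actives have a fitted effect of over 35% in size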
Settings: purified USP1/UAF1, Ub-rhodamine cleavage fluorescence; series mostly up to 54.9 µM; activity change, negative = inhibition: at the top concentration
How it was run: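 Enzyme-free wells gave the negative control, while test wells held 1nM USP1/UAF1 preincubated with compound for 15 min at room temperature. Ub-Rho at 150nM final started the reaction, and fluorescence at 480/540 nm was recorded kinetically.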

Sequence of Ubiquitin carboxyl-terminal hydrolase 1 (Homo sapiens) (O94782 whole entry, looked up): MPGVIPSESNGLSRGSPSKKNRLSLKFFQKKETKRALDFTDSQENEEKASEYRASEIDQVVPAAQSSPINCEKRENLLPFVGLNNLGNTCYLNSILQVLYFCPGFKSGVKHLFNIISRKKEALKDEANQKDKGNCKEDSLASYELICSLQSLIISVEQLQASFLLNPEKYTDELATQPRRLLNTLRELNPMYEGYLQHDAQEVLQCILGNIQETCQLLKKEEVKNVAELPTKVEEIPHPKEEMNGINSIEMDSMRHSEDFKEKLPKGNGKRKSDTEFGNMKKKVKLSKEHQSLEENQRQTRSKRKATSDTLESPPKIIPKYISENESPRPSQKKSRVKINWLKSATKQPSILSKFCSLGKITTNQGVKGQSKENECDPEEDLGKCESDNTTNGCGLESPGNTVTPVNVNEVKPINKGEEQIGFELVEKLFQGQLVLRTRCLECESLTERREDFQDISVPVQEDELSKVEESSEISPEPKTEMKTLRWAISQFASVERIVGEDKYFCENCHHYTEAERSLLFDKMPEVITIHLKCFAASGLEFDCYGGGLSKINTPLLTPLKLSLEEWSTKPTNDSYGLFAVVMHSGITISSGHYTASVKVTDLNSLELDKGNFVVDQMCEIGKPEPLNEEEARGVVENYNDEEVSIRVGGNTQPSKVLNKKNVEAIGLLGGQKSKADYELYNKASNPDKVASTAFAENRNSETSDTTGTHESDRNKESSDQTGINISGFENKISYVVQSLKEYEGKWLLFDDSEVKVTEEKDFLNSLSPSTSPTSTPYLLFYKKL

Point of comparison: `CCNc1ncc2nc(-c3ccc(OC)cc3)c(=O)n(CCc3ccccc3)c2n1`, “activity change, negative = inhibition” value -7.06%. Against it:
- Cc1cnc(CNc2cc(-c3cccnc3)ncn2)cn1 — lower, -7.1%
- CS(=O)(=O)Nc1cccc(-c2cc(Nc3ccccc3)ncn2)c1 — lower, -11.9%
- COc1ccccc1CNc1cc(-c2ccccc2Cl)ncn1 — higher, -1.96%
- Cc1noc(C)c1-c1cncnc1-n1ccnc1 — higher, 12.6%
- CCNc1ncc2nc(-c3ccc(Cl)cc3)c(=O)n(Cc3cccc(OC)c3)c2n1 — lower, -16%
- COc1cccc(Nc2ncc3ncc(=O)n(C[C@H]4CCCO4)c3n2)c1 — lower, -10.7%
- O=c1c(-c2cccc(Cl)c2)nc2cncnc2n1-c1ccccc1 — lower, -8.07%
- CN(Cc1ccco1)c1ncncc1-c1ccccc1C(F)(F)F — lower, -11.8%
- COc1ccc2[nH]cc(CCNc3ccnc(-c4c(C)noc4C)n3)c2c1 — lower, -19.7%
- COc1cccc(Cn2c(=O)c(-c3cccs3)nc3cnc(OC)nc32)c1 — lower, -14.5%
- O=c1c(-c2ccc(Cl)cc2)nc2cnc(N3CCOCC3)nc2n1Cc1ccc(F)cc1 — lower, -7.7%
- COCCNc1ncnc2ccc(-c3c(C)noc3C)cc12 — higher, -3.73%
- CN(Cc1ccco1)c1nc(-c2ccoc2)nc2ccccc12 — lower, -23.2%
- COc1cccc(Cn2c(=O)c(-c3cccs3)nc3cnc(N4CCNCC4)nc32)c1 — lower, -19.3%
- COc1ccccc1CNc1cc(-c2ccccc2C(F)(F)F)ncn1 — lower, -7.39%
- N#CCCn1c(=O)c(-c2cc(F)cc(F)c2)nc2cnc(Nc3ccccc3)nc21 — lower, -8.16%
- COc1cccc(Nc2ncc3nc(CCc4ccccc4)c(=O)n(Cc4cccs4)c3n2)c1 — higher, -4.84%
- Cc1ccccc1-c1ccc2ncnc(NCc3cccnc3)c2c1 — higher, 1.49%
- Cc1cnc(CNc2ncncc2-c2ccc(N(C)C)cc2)cn1 — higher, -0.608%
- Cc1cnc(CNc2cc(-c3ccccc3Cl)ncn2)cn1 — higher, -5.78%
- COc1cccc(Cn2c(=O)c(-c3cccc(C#N)c3)nc3cnc(N4CCOCC4)nc32)c1 — higher, -5.92%
- CN(C)C(=O)c1ccc(-c2cc(N(C)Cc3ccco3)ncn2)cc1 — higher, -4.86%
- COc1ccc(CNc2nc(-c3cccc(C#N)c3)nc3ccccc23)c(OC)c1 — lower, -12.7%
- CN(C)C(=O)c1ccc(-c2cncnc2Nc2ccc(F)cc2)cc1 — higher, -1.98%
- CCNc1ncc2nc(CCc3ccccc3)c(=O)n(Cc3ccc(F)cc3)c2n1 — higher, -5.83%
- CS(=O)(=O)Nc1cccc(-c2ccc3ncnc(N4CCOCC4)c3c2)c1 — lower, -11.8%
- CNc1nc(-c2cccc(C#N)c2)nc2ccccc12 — lower, -15.9%
- COc1cccc(-c2nc(NCCNC(C)=O)c3ccccc3n2)c1 — lower, -13.2%
- COc1ccccc1CNc1ncnc2ccc(-c3ccc4c(c3)OCO4)cc12 — lower, -16.4%
- N#CCCn1c(=O)c(-c2ccc(F)cc2)nc2cnc(N3CCNCC3)nc21 — lower, -8.36%
- Cc1noc(C)c1-c1nc(NC2CC2)c2ccccc2n1 — lower, -18.5%
- COc1ccccc1-c1cc(NCc2cnc(C)cn2)ncn1 — lower, -15.3%
- CN(Cc1ccco1)c1cc(-c2cccc(C#N)c2)ncn1 — lower, -8.45%

System: not listed separately
Assay: Primary qHTS for small molecule stabilizers of the endoplasmic reticulum resident proteome: Secreted ER Calcium Modulated Protein (SERCaMP) assay (AID 1508630)
Settings: SH-SY5Y GLuc-SERCaMP (Gaussia luciferase released on ER calcium loss) secretion, thapsigargin, luminescence; series mostly up to 38.4 µM; activity change, negative = inhibition: at the top concentration
How it was run: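 The SH-SY5Y reporter protocol was run at 3 concentrations up to 38.3 uM (primary) or 11 concentrations (follow-up): 16 h compound, 100 nM thapsigargin for 4 h, then extracellular luciferase luminescence.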

Point of comparison: `Cc1noc(C)c1-c1nc(NC2CC2)c2ccccc2n1`, “activity change, negative = inhibition” value 11.6%. Against it:
- Cc1cnc(CNc2cc(-c3cccnc3)ncn2)cn1 — higher, 24.4%
- CS(=O)(=O)Nc1cccc(-c2cc(Nc3ccccc3)ncn2)c1 — higher, 21.9%
- CCNc1ncc2nc(-c3ccc(OC)cc3)c(=O)n(CCc3ccccc3)c2n1 — higher, 32.7%
- COc1ccccc1CNc1cc(-c2ccccc2Cl)ncn1 — higher, 99.7%
- Cc1noc(C)c1-c1cncnc1-n1ccnc1 — lower, -13.8%
- CCNc1ncc2nc(-c3ccc(Cl)cc3)c(=O)n(Cc3cccc(OC)c3)c2n1 — higher, 49.8%
- COc1cccc(Nc2ncc3ncc(=O)n(C[C@H]4CCCO4)c3n2)c1 — higher, 185%
- O=c1c(-c2cccc(Cl)c2)nc2cncnc2n1-c1ccccc1 — lower, -1.41%
- CN(Cc1ccco1)c1ncncc1-c1ccccc1C(F)(F)F — lower, 8.88%
- COc1ccc2[nH]cc(CCNc3ccnc(-c4c(C)noc4C)n3)c2c1 — lower, -12%
- COc1cccc(Cn2c(=O)c(-c3cccs3)nc3cnc(OC)nc32)c1 — lower, -14.2%
- O=c1c(-c2ccc(Cl)cc2)nc2cnc(N3CCOCC3)nc2n1Cc1ccc(F)cc1 — lower, -26.9%
- COCCNc1ncnc2ccc(-c3c(C)noc3C)cc12 — higher, 68.6%
- CN(Cc1ccco1)c1nc(-c2ccoc2)nc2ccccc12 — lower, -12.3%
- COc1cccc(Cn2c(=O)c(-c3cccs3)nc3cnc(N4CCNCC4)nc32)c1 — lower, -4.97%
- COc1ccccc1CNc1cc(-c2ccccc2C(F)(F)F)ncn1 — higher, 121%
- N#CCCn1c(=O)c(-c2cc(F)cc(F)c2)nc2cnc(Nc3ccccc3)nc21 — higher, 12.2%
- COc1cccc(Nc2ncc3nc(CCc4ccccc4)c(=O)n(Cc4cccs4)c3n2)c1 — higher, 13.4%
- Cc1ccccc1-c1ccc2ncnc(NCc3cccnc3)c2c1 — lower, -16.3%
- Cc1cnc(CNc2ncncc2-c2ccc(N(C)C)cc2)cn1 — lower, -24.1%
- Cc1cnc(CNc2cc(-c3ccccc3Cl)ncn2)cn1 — higher, 35.6%
- CCNc1ncc2nc(CCc3ccccc3)c(=O)n(C[C@H]3CCCO3)c2n1 — lower, -21.3%
- COc1cccc(Cn2c(=O)c(-c3cccc(C#N)c3)nc3cnc(N4CCOCC4)nc32)c1 — higher, 31.2%
- CN(C)C(=O)c1ccc(-c2cc(N(C)Cc3ccco3)ncn2)cc1 — lower, 6.96%
- COc1ccc(CNc2nc(-c3cccc(C#N)c3)nc3ccccc23)c(OC)c1 — lower, -18.5%
- CN(C)C(=O)c1ccc(-c2cncnc2Nc2ccc(F)cc2)cc1 — lower, -3.99%
- CCNc1ncc2nc(CCc3ccccc3)c(=O)n(Cc3ccc(F)cc3)c2n1 — lower, -2.16%
- CS(=O)(=O)Nc1cccc(-c2ccc3ncnc(N4CCOCC4)c3c2)c1 — lower, -28.6%
- COc1cccc(Cn2c(=O)c(CCc3ccccc3)nc3cnc(N4CCOCC4)nc32)c1 — higher, 24.2%
- COc1ccccc1CNc1ccnc(-c2c(C)noc2C)n1 — higher, 29.1%
- CNc1nc(-c2cccc(C#N)c2)nc2ccccc12 — lower, -14.1%
- COc1cccc(-c2nc(NCCNC(C)=O)c3ccccc3n2)c1 — lower, -21.4%
- COc1ccccc1CNc1ccnc(-c2ccccc2OC)n1 — lower, -20.1%
- COc1ccccc1CNc1ncnc2ccc(-c3ccc4c(c3)OCO4)cc12 — lower, -9.54%
- N#CCCn1c(=O)c(-c2ccc(F)cc2)nc2cnc(N3CCNCC3)nc21 — lower, -15.8%
- COc1cccc(-c2nccc(NCc3ccccc3OC)n2)c1 — lower, -20.3%
- COc1ccccc1-c1cc(NCc2cnc(C)cn2)ncn1 — higher, 22.8%
- COc1cccc(Nc2ncc3nc(-c4ccc(Cl)cc4)c(=O)n(C[C@H]4CCCO4)c3n2)c1 — lower, 2.57%
- CN(Cc1ccco1)c1cc(-c2cccc(C#N)c2)ncn1 — higher, 20.7%
